Results taken from the supplement of paper PMC13380429.

Legend:
[1] = test system: Vero E6 infected with SARS-CoV-2; experiment: morphology score (similarity to uninfected cells); higher = more like uninfected cells; conditions: 24 h
[2] = test system: Vero E6 infected with SARS-CoV-2; experiment: SARS-CoV-2 infection rate relative to infected DMSO; higher = more infection, active = 60 or less; conditions: 24 h

SMILES | morphology score [1] | SARS-CoV-2 infection rate [2]
CC(C)[C@H](CO)Nc1nc(Nc2ccc(C(=O)O)c(Cl)c2)c2ncn(C(C)C)c2n1 [purvalanol-B] (10 µM) | -0.00736 | 101% (inactive)
O=C(O)CCN(O)C(=O)CCCCCCCCC1CC1 (10 µM) | 0.0952 | 102% (inactive)
COc1ccc(CCN(C)CCc2ccc(OC)c(OC)c2)cc1OC (10 µM) | 0.0297 | 103% (inactive)
CC(C)NC(=N)NC(=N)Nc1ccc(Cl)cc1 [proguanil] (10 µM) | -0.0553 | 112% (inactive)
N[C@@H](CC(=O)Nc1ccc(Oc2cc(F)c(F)cc2Br)cc1)C(=O)O (10 µM) | 0.233 | 98% (inactive)
c1ccc(OCc2ccc(CCCN3CCOCC3)cc2)cc1 [fomocaine] (10 µM) | -0.0235 | 106% (inactive)
NCCCCN=C(N)N [agmatine] (10 µM) | 0.0302 | 106% (inactive)
OC(CNCC(O)C1CCc2cc(F)ccc2O1)C1CCc2cc(F)ccc2O1 (stereo not drawn) [nebivolol] (10 µM) | 0.0502 | 108% (inactive)
Cc1cc2nc3c(=O)[nH]c(=O)nc-3n(C[C@H](O)[C@H](O)[C@H](O)COP(=O)(O)O)c2cc1C [riboflavin-5-phosphate-sodium] (10 µM) | 0.173 | 102% (inactive)
CS(=O)(=O)OCCCCOS(C)(=O)=O [busulfan] (10 µM) | -0.026 | 102% (inactive)
COc1ccc(CC(C)NCC(O)c2ccc(O)c(NC=O)c2)cc1 (stereo not drawn) [formoterol] (10 µM) | 0.0444 | 100% (inactive)
C[N+](C)(C)CCCCCCCCCC[N+](C)(C)C [decamethonium] (10 µM) | 0.0864 | 108% (inactive)
CC(C)C[C@@H](N)C1(c2ccc(Cl)cc2)CCC1 (10 µM) | -0.0886 | 116% (inactive)
NS(=O)(=O)c1cc2c(cc1Cl)NC(C1CC3C=CC1C3)NS2(=O)=O (stereo not drawn) [cyclothiazide] (10 µM) | 0.0121 | 106% (inactive)
COc1cc2c(NC3CCN(C)CC3)nc(N3CCCN(C)CC3)nc2cc1OCCCN(C)C (10 µM) | 0.124 | 116% (inactive)
Cc1ccc(Cl)c(Nc2ccccc2C(=O)O)c1Cl [meclofenamic-acid] (10 µM) | 0.0323 | 108% (inactive)
Nc1nccc(Oc2ccc(NC(=O)c3c[nH]cc(-c4ccc(F)cc4)c3=O)cc2F)c1Cl [metatinib] (10 µM) | 0.551 | 102% (inactive)
NC(=O)OCC(COC(N)=O)c1ccccc1 [felbamate] (10 µM) | -0.0125 | 99% (inactive)
COc1ccccc1OCC(O)CN1CCN(CC(=O)Nc2c(C)cccc2C)CC1 (stereo not drawn) [ranolazine] (10 µM) | 0.0908 | 101% (inactive)
CCCCCCCCCC(=O)OCCN1CCN(CCCN2c3ccccc3Sc3ccc(C(F)(F)F)cc32)CC1 [fluphenazine-decanoate] (10 µM) | -0.147 | 112% (inactive)

SMILES | morphology score [1] | SARS-CoV-2 infection rate [2]
N=C(N)NC(=N)Nc1cccc(Cl)c1 [m-chlorophenylbiguanide] (10 µM) | -0.0474 | 108% (inactive)
C=C(c1ccccc1OCc1cccc(Cl)c1)n1ccnc1 [croconazole] (10 µM) | 0.0614 | 104% (inactive)
CC(C)(CCCCCC(O)CCCCCC(C)(C)C(=O)O)C(=O)O [bempedoic-acid] (10 µM) | 0.0218 | 110% (inactive)
CO[C@H](C(=O)[C@@H](O)[C@@H](C)O)[C@@H]1Cc2cc3cc(O[C@H]4C[C@@H](O[C@H]5C[C@@H](O)[C@H](O)[C@@H](C)O5)[C@@H](O)[C@@H](C)O4)c(C)c(O)c3c(O)c2C(=O)[C@H]1O[C@H]1C[C@@H](O[C@H]2C[C@@H](O[C@H]3C[C@](C)(O)[C@H](O)[C@@H](C)O3)[C@H](O)[C@@H](C)O2)[C@H](O)[C@@H](C)O1 [plicamycin] (10 µM) | -0.159 | 104% (inactive)
CCCCC1=NC2(CCCC2)C(=O)N1Cc1ccc(-c2ccccc2-c2nnn[nH]2)cc1 [irbesartan] (10 µM) | 0.0469 | 96.5% (inactive)
Cc1ncc(-c2csc(N=C(N)N)n2)[nH]1 [zaltidine] (10 µM) | 0.0534 | 106% (inactive)
CCN1CCN(C(=O)Cc2ccc(Nc3ncc(F)c(Nc4ccc(C(=O)Nc5ccccc5Cl)cc4)n3)cc2)CC1 [aurora-a-inhibitor-i] (10 µM) | -0.072 | 86% (inactive)
C=C1CC[C@H](O)C/C1=C/C=C1\CCC[C@]2(C)[C@@H]([C@H](C)/C=C/[C@H](C)C(C)C)CC[C@@H]12 [ergocalciferol] (10 µM) | 0.0614 | 93.5% (inactive)
O=C(CN1CCN(Cc2ccc3c(c2)OCO3)CC1)N1c2ccccc2Sc2ccccc21 [fenoverine] (10 µM) | 0.02 | 110% (inactive)
CNC(=O)[C@@H](c1ccccc1)N1CCc2cc(OC)c(OC)cc2[C@@H]1CCc1ccc(C(F)(F)F)cc1 [almorexant] (10 µM) | -0.0542 | 105% (inactive)
CC[C@@H](CO)NCCN[C@@H](CC)CO [ethambutol] (10 µM) | -0.117 | 109% (inactive)
O=C(NCNC(=O)NC1C(=O)NC(=O)N1CO)NC1C(=O)NC(=O)N1CO (stereo not drawn) [imidurea] (10 µM) | -0.0758 | 108% (inactive)
C=CCN1CCc2nc(N)sc2CC1 [talipexole] (10 µM) | -0.1 | 104% (inactive)
CC(C)[C@H](CO)Nc1nc(Nc2cc(N)cc(Cl)c2)c2ncn(C(C)C)c2n1 [aminopurvalanol-a] (0.833333 µM) | -0.224 | 108% (inactive)
COc1ccc2cc(-c3cc(-c4cc(Cl)cc(Cl)c4)nn3[C@@H](C)c3ccc(C(=O)NCCC(=O)O)cc3)ccc2c1 (10 µM) | 0.164 | 106% (inactive)
Cc1ccc(OC[C@@H](O)[C@H](C)NC(C)C)c2c1CCC2 (racemic) (10 µM) | -0.0205 | 110% (inactive)
CCCCOc1ccc(-c2cncc(C(=O)NCc3cccnc3N3CCOCC3)c2)cc1Cl (10 µM) | -0.147 | 108% (inactive)
COC(=O)Nc1nc2cc(C(=O)c3ccc(F)cc3)ccc2[nH]1 [flubendazole] (10 µM) | 0.13 | 98% (inactive)
COc1ccc2c(OCc3nnc4ccc(-c5ccccc5)nn34)ccnc2c1 (10 µM) | 0.0318 | 110% (inactive)
O=C(Cn1ccnc1[N+](=O)[O-])NCc1ccccc1 [benznidazole] (10 µM) | 0.0566 | 112% (inactive)

SMILES | morphology score [1] | SARS-CoV-2 infection rate [2]
O[C@@H]1[C@H](O)[C@@H](CCl)O[C@H]1n1cnc2c(NC3CC4CCC3C4)ncnc21 (mixture of isomers) [5'-chloro-5'-deoxy-ENBA-(+/-)] (10 µM) | 0.0934 | 104% (inactive)
Nc1ccc(S(=O)(=O)Nc2ccccn2)cc1 [sulfapyridine] (10 µM) | 0.0798 | 102% (inactive)
CC#CC(=O)N1CCC[C@H]1c1nc(-c2ccc(C(=O)Nc3ccccn3)cc2)c2c(N)nccn12 [acalabrutinib] (10 µM) | -0.00394 | 108% (inactive)
COc1ccc(CN(C(=O)[C@@H](N)Cc2c(C)cc(C(N)=O)cc2C)[C@@H](C)c2ncc(-c3ccccc3)[nH]2)cc1C(=O)O [eluxadoline] (10 µM) | 0.15 | 117% (inactive)
CN1CCN(C(=O)c2nc3ccc(Cl)cc3[nH]2)CC1 (10 µM) | 0.119 | 108% (inactive)
N#C/C(=C1/SC[C@@H](c2ccc(Cl)cc2Cl)S1)n1ccnc1 [luliconazole] (10 µM) | 0.0257 | 104% (inactive)
CN(C)CC(c1ccc(O)cc1)C1(O)CCCCC1 (stereo not drawn) [desvenlafaxine] (10 µM) | 0.0229 | 106% (inactive)
C[C@@H](O)[C@H]1C(=O)N2C(C(=O)O)=C(S[C@@H]3CN[C@H](C(=O)N(C)C)C3)[C@H](C)[C@H]12 [meropenem] (10 µM) | 0.0366 | 104% (inactive)
Cc1ccc(OCCSc2ncccn2)c(Br)c1 (10 µM) | 0.0756 | 104% (inactive)
CC(C)Oc1cccc(-n2c(CCc3c[nH]c4ccc(Br)cc34)nc3ccccc3c2=O)c1 (10 µM) | 0.149 | 93% (inactive)
Cc1nnc(C(=O)NC(C)(C)c2nc(C(=O)NCc3ccc(F)cc3)c(O)c(=O)n2C)o1 [raltegravir] (10 µM) | 0.324 | 110% (inactive)
NC(Cc1ccc(I)cc1)C(=O)O (stereo in doubt) [4-iodo-L-phenylalanine] (10 µM) | 0.202 | 105% (inactive)
N#Cc1ccnc(N2C(=O)CC[C@H]2C(=O)N(c2cncc(F)c2)[C@H](C(=O)NC2CC(F)(F)C2)c2ccccc2Cl)c1 [ivosidenib] (10 µM) | 0.219 | 91.5% (inactive)
CC1=C(CC(=O)O)c2cc(F)ccc2/C1=C\c1ccc([S+](C)[O-])cc1 (stereo not drawn) [sulindac] (10 µM) | 0.0804 | 104% (inactive)
c1cnc(N2CCN(Cc3ccc4c(c3)OCO4)CC2)nc1 [piribedil] (10 µM) | 0.0979 | 98.5% (inactive)
O=C1Cc2c([nH]c3ccc(Br)cc23)-c2ccccc2N1 [kenpaullone] (10 µM) | 0.533 | 69.5% (inactive)
CNC(=O)Nc1ccc(-c2nc(N3CC4CCC(C3)O4)c3cnn(C4CCC5(CC4)OCCO5)c3n2)cc1 (0.833333 µM) | -0.104 | 100% (inactive)
CCCCc1nn(-c2ccccc2C(F)(F)F)c(=O)n1Cc1ccc(-c2ccccc2S(=O)(=O)NC(=O)c2sccc2C)cc1 (10 µM) | 0.0872 | 104% (inactive)
CN(C)c1ccc2c(c1)Sc1cc(N(C)C)ccc1N2 [leucomethylene-blue] (0.833333 µM) | 0.0825 | 114% (inactive)
